# Reference: PMC7862700, “An all-to-all approach to the identification of sequence-specific readers for epigenetic DNA modifications on cytosine”
# Tests used:
# Test in all cases: DAPPL (digital affinity profiling via proximity ligation, sequencing); 10 mM Tris-HCl pH 7.5, 50 mM NaCl, 1 mM DTT, 4% glycerol, room temperature, 30 min; GST-TFs on glutathione beads, 16-mer random dsDNA library, 0.1% formaldehyde crosslink after washing; high values mean tight binding
# FEV = molecular target: T1, FEV (Homo sapiens, UniProt Q99581 1-238); settings: protein: recombinant; tags: N-terminal GST; dsDNA, one strand shown
# T1 sequence: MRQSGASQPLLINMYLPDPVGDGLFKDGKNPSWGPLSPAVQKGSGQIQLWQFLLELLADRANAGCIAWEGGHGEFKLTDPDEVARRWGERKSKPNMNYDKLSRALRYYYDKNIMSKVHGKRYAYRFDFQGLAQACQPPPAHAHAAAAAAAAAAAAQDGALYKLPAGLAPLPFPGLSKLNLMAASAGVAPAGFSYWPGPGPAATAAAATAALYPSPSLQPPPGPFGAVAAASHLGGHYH
# Outline: (§1)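 Binding signal is given per hexamer as its read frequency for a factor divided by its frequency in the tag-only sample. GST-fused human transcription factors were expressed in yeast, captured on glutathione beads, barcoded with DNA and pooled with that sample, then incubated with 200 nmole of a 16-mer random double-stranded DNA library in Tris/NaCl/DTT/glycerol buffer for 30 min at room temperature. The pools were then washed, crosslinked, proximity-ligated, amplified by PCR and sequenced on an Illumina NextSeq500.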
# ETV5 = ETV5 (Homo sapiens, UniProt P41161 1-510); settings: protein: recombinant; tags: N-terminal GST; dsDNA, one strand shown
# Outline: as §1
# HSF1 = HSF1 (Homo sapiens, UniProt Q00613 1-529); settings: protein: recombinant; tags: N-terminal GST; chain copies: 3; dsDNA, one strand shown
# Outline: as §1
# SPIC = molecular target: T2, SPIC (Homo sapiens, UniProt Q8N5J4 1-248); settings: protein: recombinant; tags: N-terminal GST; dsDNA, one strand shown
# T2 sequence: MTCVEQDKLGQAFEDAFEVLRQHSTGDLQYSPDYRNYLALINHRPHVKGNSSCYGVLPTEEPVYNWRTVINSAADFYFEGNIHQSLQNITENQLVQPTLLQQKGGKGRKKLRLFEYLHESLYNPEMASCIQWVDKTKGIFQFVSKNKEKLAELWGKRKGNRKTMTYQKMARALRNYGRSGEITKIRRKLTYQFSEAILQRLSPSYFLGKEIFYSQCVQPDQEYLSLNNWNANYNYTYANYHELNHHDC
# Outline: as §1
# ELF4 = ELF4 (Homo sapiens, UniProt Q99607 1-663); settings: protein: recombinant; tags: N-terminal GST; dsDNA, one strand shown
# Outline: as §1
# ELK4 = molecular target: T3, ELK4 (Homo sapiens, UniProt P28324-2 1-405); settings: protein: recombinant; tags: N-terminal GST; dsDNA, one strand shown
# T3 sequence: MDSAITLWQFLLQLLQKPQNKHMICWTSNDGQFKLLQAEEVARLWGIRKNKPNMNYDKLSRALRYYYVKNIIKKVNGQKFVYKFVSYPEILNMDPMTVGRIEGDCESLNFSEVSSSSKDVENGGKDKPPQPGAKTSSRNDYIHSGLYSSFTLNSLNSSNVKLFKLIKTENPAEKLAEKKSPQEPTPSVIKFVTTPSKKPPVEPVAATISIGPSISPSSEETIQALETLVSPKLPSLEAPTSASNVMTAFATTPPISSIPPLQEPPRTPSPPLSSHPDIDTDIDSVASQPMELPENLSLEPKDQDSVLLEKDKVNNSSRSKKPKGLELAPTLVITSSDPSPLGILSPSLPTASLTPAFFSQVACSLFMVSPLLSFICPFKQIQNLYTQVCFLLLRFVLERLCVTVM
# Outline: as §1
# ETV2 = molecular target: T4, ETV2 (Homo sapiens, UniProt O00321 1-342); settings: protein: recombinant; tags: N-terminal GST; dsDNA, one strand shown
# T4 sequence: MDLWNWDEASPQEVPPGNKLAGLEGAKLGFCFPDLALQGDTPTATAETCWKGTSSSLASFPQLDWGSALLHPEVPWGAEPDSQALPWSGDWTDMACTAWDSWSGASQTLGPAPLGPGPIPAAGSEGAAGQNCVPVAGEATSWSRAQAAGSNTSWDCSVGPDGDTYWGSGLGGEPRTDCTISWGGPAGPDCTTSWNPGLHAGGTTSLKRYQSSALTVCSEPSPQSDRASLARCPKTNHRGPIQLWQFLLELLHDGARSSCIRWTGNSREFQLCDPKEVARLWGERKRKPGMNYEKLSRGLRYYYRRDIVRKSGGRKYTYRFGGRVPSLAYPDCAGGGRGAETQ
# Outline: as §1
# ELF3 = molecular target: T5, ELF3 (Homo sapiens, UniProt P78545 1-371); settings: protein: recombinant; tags: N-terminal GST; dsDNA, one strand shown
# T5 sequence: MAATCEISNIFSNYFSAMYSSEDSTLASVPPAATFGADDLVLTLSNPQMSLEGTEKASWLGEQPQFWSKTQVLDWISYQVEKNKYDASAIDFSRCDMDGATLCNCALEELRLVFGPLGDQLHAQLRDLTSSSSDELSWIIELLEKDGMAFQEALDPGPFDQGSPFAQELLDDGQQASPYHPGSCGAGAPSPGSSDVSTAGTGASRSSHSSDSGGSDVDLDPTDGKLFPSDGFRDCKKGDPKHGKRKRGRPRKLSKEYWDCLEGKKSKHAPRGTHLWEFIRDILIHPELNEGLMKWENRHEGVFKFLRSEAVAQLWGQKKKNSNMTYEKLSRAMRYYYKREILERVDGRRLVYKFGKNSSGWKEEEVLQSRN
# Outline: as §1
# CRX = CRX (Homo sapiens, UniProt O43186 1-299); settings: protein: recombinant; tags: N-terminal GST; dsDNA, one strand shown
# Outline: as §1
# ETV1 = ETV1 (Homo sapiens, UniProt P50549 1-477); settings: protein: recombinant; tags: N-terminal GST; dsDNA, one strand shown
# Outline: as §1
# ERF = molecular target: T6, ERF (Homo sapiens, UniProt P50548 1-548); settings: protein: recombinant; tags: N-terminal GST; dsDNA, one strand shown
# T6 sequence: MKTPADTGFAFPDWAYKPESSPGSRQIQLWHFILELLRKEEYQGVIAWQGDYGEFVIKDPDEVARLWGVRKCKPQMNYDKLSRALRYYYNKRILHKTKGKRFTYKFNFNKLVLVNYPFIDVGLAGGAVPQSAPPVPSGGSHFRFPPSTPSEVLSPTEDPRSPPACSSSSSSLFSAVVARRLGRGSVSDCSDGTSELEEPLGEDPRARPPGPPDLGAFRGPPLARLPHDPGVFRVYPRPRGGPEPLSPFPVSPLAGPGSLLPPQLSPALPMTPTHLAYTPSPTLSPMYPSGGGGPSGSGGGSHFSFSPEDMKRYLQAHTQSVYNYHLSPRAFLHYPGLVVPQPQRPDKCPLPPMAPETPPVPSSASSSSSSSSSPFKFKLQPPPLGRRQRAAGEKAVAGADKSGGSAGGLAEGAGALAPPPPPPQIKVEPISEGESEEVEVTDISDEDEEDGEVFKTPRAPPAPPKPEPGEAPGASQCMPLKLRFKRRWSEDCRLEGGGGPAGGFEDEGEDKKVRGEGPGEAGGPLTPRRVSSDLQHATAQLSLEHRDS
# Outline: as §1
# ETV3L = molecular target: T7, ETV3L (Homo sapiens, UniProt Q6ZN32 1-361); settings: protein: recombinant; tags: N-terminal GST; dsDNA, one strand shown
# T7 sequence: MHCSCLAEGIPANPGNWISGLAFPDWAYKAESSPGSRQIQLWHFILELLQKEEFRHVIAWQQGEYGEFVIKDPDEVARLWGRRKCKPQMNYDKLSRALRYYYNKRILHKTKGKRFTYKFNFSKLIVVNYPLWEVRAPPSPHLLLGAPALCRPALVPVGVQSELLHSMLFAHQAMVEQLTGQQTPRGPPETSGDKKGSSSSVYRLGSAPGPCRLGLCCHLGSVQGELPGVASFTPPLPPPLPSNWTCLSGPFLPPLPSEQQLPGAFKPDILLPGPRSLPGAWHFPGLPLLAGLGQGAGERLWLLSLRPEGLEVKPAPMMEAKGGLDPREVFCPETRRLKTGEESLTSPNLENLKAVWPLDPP
# Outline: as §1
# ETS2 = molecular target: T8, ETS2 (Homo sapiens, UniProt P15036 1-469); settings: protein: recombinant; tags: N-terminal GST; dsDNA, one strand shown
# T8 sequence: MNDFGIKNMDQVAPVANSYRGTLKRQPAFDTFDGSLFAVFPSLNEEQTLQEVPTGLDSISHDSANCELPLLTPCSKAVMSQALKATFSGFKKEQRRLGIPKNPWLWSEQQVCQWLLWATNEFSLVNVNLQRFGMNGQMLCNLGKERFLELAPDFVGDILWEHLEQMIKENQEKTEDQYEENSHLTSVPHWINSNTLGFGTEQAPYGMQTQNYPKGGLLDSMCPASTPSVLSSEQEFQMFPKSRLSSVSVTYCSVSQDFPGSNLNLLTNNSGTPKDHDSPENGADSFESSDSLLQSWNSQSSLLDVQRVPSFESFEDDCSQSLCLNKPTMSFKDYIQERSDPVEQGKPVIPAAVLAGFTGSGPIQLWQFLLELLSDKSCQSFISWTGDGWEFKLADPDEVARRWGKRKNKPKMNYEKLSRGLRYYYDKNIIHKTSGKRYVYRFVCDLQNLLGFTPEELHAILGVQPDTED
# Outline: as §1
# SPDEF = molecular target: T9, SPDEF (Homo sapiens, UniProt O95238 1-335); settings: protein: recombinant; tags: N-terminal GST; dsDNA, one strand shown
# T9 sequence: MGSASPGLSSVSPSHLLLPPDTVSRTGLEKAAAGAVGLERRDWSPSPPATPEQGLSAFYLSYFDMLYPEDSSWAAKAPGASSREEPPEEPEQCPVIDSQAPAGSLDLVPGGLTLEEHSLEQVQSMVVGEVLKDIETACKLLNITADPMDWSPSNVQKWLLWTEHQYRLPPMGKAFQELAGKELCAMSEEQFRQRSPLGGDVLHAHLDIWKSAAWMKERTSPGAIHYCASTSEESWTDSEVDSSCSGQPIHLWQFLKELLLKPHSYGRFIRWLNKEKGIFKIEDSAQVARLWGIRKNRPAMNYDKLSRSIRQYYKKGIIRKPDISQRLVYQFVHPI
# Outline: as §1
# ETV7 = molecular target: T10, ETV7 (Homo sapiens, UniProt Q9Y603 1-341); settings: protein: recombinant; tags: N-terminal GST; dsDNA, one strand shown
# T10 sequence: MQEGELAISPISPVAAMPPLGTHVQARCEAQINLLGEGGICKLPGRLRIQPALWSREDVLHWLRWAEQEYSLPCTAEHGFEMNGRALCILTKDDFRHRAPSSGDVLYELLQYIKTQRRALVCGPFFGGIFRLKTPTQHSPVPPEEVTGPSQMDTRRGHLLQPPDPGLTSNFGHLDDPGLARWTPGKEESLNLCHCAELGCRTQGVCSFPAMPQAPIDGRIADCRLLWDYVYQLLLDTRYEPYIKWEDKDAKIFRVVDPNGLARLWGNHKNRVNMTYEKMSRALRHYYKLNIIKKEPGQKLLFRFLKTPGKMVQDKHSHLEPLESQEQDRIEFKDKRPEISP
# Outline: as §1
# ELF5 = molecular target: T11, ELF5 (Homo sapiens, UniProt Q9UKW6-2 1-255); settings: protein: recombinant; tags: N-terminal GST; dsDNA, one strand shown
# T11 sequence: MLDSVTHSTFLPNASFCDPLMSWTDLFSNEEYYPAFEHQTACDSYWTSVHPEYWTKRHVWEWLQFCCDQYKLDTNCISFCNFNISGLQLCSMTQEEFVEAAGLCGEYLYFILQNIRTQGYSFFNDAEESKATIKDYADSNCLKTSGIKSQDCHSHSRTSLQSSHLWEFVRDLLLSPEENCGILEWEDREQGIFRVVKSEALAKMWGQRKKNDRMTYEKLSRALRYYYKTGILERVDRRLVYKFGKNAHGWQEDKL
# Outline: as §1
# ETV3 = molecular target: T12, ETV3 (Homo sapiens, UniProt P41162-2 1-143); settings: protein: recombinant; tags: N-terminal GST; dsDNA, one strand shown
# T12 sequence: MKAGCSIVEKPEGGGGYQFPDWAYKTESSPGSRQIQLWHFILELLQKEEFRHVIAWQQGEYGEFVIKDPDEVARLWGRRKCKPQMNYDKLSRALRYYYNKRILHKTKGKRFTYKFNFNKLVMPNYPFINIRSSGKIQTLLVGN
# Outline: as §1
# ETV6 = ETV6 (Homo sapiens, UniProt P41212 1-452); settings: protein: recombinant; tags: N-terminal GST; dsDNA, one strand shown
# Outline: as §1
# ETV6, sequence (P41212 whole entry): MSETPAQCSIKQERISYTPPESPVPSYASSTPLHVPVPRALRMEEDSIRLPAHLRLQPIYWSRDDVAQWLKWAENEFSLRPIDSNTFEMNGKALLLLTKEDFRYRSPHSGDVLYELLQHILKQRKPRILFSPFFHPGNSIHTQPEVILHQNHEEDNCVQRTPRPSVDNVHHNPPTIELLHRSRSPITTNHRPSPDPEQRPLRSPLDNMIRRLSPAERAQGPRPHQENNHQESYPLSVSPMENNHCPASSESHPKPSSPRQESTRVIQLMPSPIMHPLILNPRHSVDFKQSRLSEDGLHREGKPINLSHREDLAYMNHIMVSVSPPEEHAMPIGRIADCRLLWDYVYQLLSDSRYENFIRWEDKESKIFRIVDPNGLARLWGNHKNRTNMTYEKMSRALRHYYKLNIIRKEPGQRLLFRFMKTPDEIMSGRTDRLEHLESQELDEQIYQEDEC
# HSF1, sequence (Q00613 whole entry): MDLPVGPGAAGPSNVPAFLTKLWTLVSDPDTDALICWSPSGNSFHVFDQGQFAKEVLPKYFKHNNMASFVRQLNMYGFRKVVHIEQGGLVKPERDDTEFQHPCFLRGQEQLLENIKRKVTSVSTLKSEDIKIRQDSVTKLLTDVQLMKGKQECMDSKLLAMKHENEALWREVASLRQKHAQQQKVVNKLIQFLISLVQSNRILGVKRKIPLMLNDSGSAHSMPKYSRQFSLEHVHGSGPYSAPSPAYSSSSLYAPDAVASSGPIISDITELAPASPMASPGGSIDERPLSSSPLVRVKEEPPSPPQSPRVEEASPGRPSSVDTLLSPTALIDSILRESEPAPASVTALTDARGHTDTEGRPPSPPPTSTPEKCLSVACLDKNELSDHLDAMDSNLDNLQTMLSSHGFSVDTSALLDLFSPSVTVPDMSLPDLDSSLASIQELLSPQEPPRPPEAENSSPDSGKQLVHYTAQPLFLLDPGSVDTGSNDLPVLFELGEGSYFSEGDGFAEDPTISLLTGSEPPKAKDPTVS
# ELF4, sequence (Q99607 whole entry): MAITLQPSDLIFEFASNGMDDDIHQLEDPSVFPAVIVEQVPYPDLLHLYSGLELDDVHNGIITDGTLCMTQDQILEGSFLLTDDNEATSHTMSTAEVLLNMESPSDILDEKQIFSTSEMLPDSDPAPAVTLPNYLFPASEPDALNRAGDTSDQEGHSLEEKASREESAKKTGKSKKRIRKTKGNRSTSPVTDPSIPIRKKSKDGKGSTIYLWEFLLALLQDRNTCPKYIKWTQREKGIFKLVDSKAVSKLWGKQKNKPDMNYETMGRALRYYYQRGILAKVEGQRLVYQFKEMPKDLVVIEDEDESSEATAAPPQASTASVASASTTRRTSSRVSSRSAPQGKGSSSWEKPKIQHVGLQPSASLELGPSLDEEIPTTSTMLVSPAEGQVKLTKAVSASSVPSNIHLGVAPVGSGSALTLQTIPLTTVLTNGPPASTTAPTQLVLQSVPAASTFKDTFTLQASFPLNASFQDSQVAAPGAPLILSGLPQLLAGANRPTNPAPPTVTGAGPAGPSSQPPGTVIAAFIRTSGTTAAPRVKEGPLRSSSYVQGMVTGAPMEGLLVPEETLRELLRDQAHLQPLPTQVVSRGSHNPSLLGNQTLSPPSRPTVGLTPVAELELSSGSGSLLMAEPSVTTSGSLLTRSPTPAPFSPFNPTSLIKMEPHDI
# ETV5, sequence (P41161 whole entry): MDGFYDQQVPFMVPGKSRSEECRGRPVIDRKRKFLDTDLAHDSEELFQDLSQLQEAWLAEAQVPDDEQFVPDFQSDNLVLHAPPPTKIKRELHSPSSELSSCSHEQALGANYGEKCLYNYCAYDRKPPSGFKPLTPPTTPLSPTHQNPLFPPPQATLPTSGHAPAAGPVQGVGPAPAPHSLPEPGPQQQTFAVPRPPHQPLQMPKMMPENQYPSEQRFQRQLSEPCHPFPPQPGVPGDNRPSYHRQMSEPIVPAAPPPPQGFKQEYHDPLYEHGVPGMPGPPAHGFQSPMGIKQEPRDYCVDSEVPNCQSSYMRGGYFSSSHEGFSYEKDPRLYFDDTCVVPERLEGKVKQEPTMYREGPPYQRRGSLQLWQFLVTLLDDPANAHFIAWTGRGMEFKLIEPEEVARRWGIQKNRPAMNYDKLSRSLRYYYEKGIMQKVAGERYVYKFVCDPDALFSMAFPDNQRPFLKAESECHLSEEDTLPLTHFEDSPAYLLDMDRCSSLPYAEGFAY
# CRX, sequence (O43186 whole entry): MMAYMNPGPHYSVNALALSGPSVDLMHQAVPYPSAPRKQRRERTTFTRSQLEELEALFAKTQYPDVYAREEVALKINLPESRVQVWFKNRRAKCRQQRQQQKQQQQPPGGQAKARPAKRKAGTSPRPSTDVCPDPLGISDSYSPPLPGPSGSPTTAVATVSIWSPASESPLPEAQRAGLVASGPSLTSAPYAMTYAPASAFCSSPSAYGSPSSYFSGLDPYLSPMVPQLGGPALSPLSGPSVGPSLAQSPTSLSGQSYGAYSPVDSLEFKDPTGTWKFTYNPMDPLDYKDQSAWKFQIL
# ETV1, sequence (P50549 whole entry): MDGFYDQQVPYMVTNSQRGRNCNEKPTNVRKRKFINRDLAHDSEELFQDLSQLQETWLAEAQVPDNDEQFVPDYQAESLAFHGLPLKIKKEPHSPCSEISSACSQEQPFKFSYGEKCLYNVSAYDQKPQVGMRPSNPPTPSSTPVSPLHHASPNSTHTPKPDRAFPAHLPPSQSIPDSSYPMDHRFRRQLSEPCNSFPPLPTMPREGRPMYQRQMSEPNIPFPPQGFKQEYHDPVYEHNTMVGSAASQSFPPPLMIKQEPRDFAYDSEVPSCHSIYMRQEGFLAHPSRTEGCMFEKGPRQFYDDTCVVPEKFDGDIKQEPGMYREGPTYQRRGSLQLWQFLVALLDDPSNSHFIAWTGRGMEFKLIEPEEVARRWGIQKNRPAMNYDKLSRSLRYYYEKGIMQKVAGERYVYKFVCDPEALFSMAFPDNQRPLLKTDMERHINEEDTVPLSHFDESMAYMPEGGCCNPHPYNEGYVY
sequence,measurement,setting,value
TTCTCG,binding signal,FEV,"1.35 fold enrichment (6-mer frequency, TF over GST control)"
same,binding signal,ETV5,"1.29 fold enrichment (6-mer frequency, TF over GST control)"
same,binding signal,HSF1,"4.96 fold enrichment (6-mer frequency, TF over GST control)"
same,binding signal,SPIC,"1.32 fold enrichment (6-mer frequency, TF over GST control)"
same,binding signal,ELF4,"1.51 fold enrichment (6-mer frequency, TF over GST control)"
same,binding signal,ELK4,"1.5 fold enrichment (6-mer frequency, TF over GST control)"
same,binding signal,ETV2,"1.4 fold enrichment (6-mer frequency, TF over GST control)"
same,binding signal,ELF3,"1.57 fold enrichment (6-mer frequency, TF over GST control)"
same,binding signal,CRX,"2.17 fold enrichment (6-mer frequency, TF over GST control)"
same,binding signal,ETV1,"1.29 fold enrichment (6-mer frequency, TF over GST control)"
same,binding signal,ERF,"1.27 fold enrichment (6-mer frequency, TF over GST control)"
same,binding signal,ETV3L,"1.46 fold enrichment (6-mer frequency, TF over GST control)"
same,binding signal,ETS2,"1.45 fold enrichment (6-mer frequency, TF over GST control)"
same,binding signal,SPDEF,"1.34 fold enrichment (6-mer frequency, TF over GST control)"
same,binding signal,ETV7,"1.48 fold enrichment (6-mer frequency, TF over GST control)"
same,binding signal,ELF5,"1.47 fold enrichment (6-mer frequency, TF over GST control)"
same,binding signal,ETV3,"1.27 fold enrichment (6-mer frequency, TF over GST control)"
same,binding signal,ETV6,"1.36 fold enrichment (6-mer frequency, TF over GST control)"
